Screening data as filed in PubChem.
L3MBTL1 inh = blocks human L3MBTL1; 230,000 compounds, 0.66% hits; AlphaScreen L3MBTL1–H3K9me1 peptide binding; Potency, µM (highest dose often 57.1 µM), without a hit: at the top dose activity, negative = inhibition, usual class: inhibitors; AID 485360; further: on the % scale 0 is the no-effect control and ±100 the full control effect; nearly all actives have a fitted effect of over 60% in size
Target sequence (Q9Y468 whole entry, looked up): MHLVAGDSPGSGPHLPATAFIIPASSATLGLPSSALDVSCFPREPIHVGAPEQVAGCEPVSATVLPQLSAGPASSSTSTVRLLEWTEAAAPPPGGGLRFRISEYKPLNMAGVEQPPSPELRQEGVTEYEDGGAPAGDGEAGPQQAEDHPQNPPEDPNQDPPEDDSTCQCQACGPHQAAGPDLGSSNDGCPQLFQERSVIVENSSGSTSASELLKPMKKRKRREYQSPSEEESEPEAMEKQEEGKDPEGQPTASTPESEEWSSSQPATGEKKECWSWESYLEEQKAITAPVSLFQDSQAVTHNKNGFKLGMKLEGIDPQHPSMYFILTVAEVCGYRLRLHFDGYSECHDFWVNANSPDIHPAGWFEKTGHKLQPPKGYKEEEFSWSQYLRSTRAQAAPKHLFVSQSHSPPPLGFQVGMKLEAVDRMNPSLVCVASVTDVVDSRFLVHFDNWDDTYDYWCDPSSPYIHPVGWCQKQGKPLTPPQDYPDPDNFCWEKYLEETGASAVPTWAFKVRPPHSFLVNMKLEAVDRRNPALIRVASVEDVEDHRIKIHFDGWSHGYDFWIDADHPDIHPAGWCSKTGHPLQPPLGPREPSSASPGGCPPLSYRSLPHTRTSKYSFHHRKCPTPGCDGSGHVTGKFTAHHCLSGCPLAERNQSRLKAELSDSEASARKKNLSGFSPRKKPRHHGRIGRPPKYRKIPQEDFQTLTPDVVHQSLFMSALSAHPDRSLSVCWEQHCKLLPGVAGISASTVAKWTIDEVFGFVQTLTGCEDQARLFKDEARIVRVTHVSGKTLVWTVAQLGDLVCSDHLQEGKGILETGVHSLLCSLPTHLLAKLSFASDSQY
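First, the protein-peptide complex forms for 30 min at room temperature (L3MBTL1 50 nM, biotinylated H3K9me1 peptide 75 nM). Next, compounds are pin-transferred and incubated 30 min. Finally, AlphaScreen beads are added and read after 30 min.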
GLS inh = inhibitors of human glutaminase (GLS) | GLS enzymatic activity, qHTS titration | Potency, µM (titrated, usually from 45.5 µM), for inactives: at the top dose activity change, negative = inhibition, actives largely listed as inhibitors | 410,000 compounds, 0.21% hits | AID 624170; further: on the % scale 0 is the no-effect control and ±100 the full control effect
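Assay buffer: 45 mM KH2PO4 pH 8.2, 0.02% Tween-20. hKGA acts on L-glutamine (1 mM solution added); product glutamate is reported by an oxidase/peroxidase Amplex Red coupling, with fluorescence taken at baseline and 30 min.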
G9a inh = inhibitors of human histone lysine methyltransferase G9a; G9a H3K9 monomethylation, AlphaScreen, 2 h; Potency, µM (series often up to 102 µM), without a hit: at the top dose activity, negative = inhibition, actives largely listed as inhibitors; 350,000 compounds, 8.8% hits; further: on the % scale 0 is the no-effect control and ±100 the full control effect; nearly all actives have a fitted effect of over 75% in size
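G9a (20 nM) preincubated 15 min RT with compounds, then 500 nM biotinylated H3K9 peptide and 20 uM SAM added; 2 h RT reaction. Monomethyl-H3K9 product detected by AlphaScreen with anti-H3K9me1 antibody, streptavidin donor and anti-rabbit IgG acceptor beads.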
JMJD2A Tudor inh = JMJD2A Tudor domain (human) inhibition. O75164. Potency, µM (highest dose often 114 µM), inactives show top-dose activity change, negative = inhibition, most hits filed as inhibitors. AlphaScreen JMJD2A-Tudor / H3K4me3 peptide binding. 390,000 compounds, 4.4% hits; further: on the % scale 0 is the no-effect control and ±100 the full control effect; nearly all actives have a fitted effect of over 50% in size
HP1b binding inh = inhibitors of HP1-beta chromodomain binding to methylated histone tails; Potency, µM (series often up to 114 µM), without a hit: at the highest dose activity change, negative = inhibition, hits mostly inhibitors; AlphaScreen HP1-beta / biotin-H3K9me3 peptide binding; 390,000 compounds, 0.56% hits; further: nearly all actives have a fitted effect of over 70% in size
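HP1-beta protein (50 nM final) preincubated 30 min at room temperature with biotinylated H3(1-18)K9me3 peptide (50 nM) in PBS pH 7.4, 0.01% Tween-20, then compound added for 30 min. AlphaScreen streptavidin donor/nickel chelate acceptor beads (10 ug/mL final), 30 min dark, luminescence read.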
BAZ2B block = blocks human BAZ2B | AID 504333 | Q9UIF8 | Potency, µM (doses to about 114 µM), inactives show at the highest dose activity change, negative = inhibition, usual class: inhibitors | 360,000 compounds, 4.4% hits | AlphaScreen BAZ2B-H3K14Ac peptide displacement; further: on the % scale 0 is the no-effect control and ±100 the full control effect; nearly all actives have a fitted effect of over 60% in size
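Multi-concentration screen (max 110 uM) measuring displacement of acetylated histone H3 peptide from BAZ2B by AlphaScreen, using 50 nM protein, 50 nM peptide and 10 ug/mL streptavidin donor plus Ni-chelate acceptor beads.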
* hit, by the source's call; ? = inconclusive; · = not tested or not shown; [ ] = dose if it differs, or a comment. Most compounds without a hit are left out; they make up all but 10% or so of the library. The call rests on the fitted dose curve; in most records, active means well fitted curve in the direction sought with a large enough effect; inconclusive means small, poorly fitted or top-dose-only effect, or another doubt; inactive means no such curve, though single readings can be large; an effect the other way counts as inactive or inconclusive. Potency means the concentration at half of the fitted maximal effect.

SMILES	L3MBTL1 inh	GLS inh	G9a inh	JMJD2A Tudor inh	HP1b binding inh	BAZ2B block
CCn1c(/C=C/N(C(C)=O)c2ccccc2)[n+](CCCS(=O)(=O)[O-])c2cc(Cl)c(Cl)cc21	0%	0%	15%[12.7 µM]	-17%	29%	-13%
COc1ccccc1N1CCN(C(=O)C2CCCN(S(=O)(=O)c3ccc4c(c3)oc(=O)n4C)C2)CC1 (stereo unspecified)	·	6%	3%[59 µM]	-16%	22%	-38%
COc1cc(-c2cc3n(C)c(C)c(CCC(=O)NC4CCC(C)CC4)c(=O)n3n2)cc(OC)c1OC (stereo unspecified)	·	-4%	3%[59 µM]	-10%	21%[57 µM]	-8%
O=C1CCN(C(=O)c2cccs2)c2ccccc21	4%	-3%	1%	1%	21%[57 µM]	4%
C=CCn1c(-c2ccc(F)cc2)n[nH]c1=S	·	-25%	20µM*	7.1µM*	26%	-23%
O=C(Nc1ccccn1)c1cccs1	·	?	-3%[59 µM]	?	?	15%
CCCN(CCC)CCNC(=O)Cn1cnc2sc(C)c(S(=O)(=O)N3CCN(c4ccccc4OC)CC3)c2c1=O	·	16%	-2%[59 µM]	-15%	-4%	2%
Nc1nonc1C(=O)N/N=C/c1ccc(Br)o1	15%	-3%	-3%	3%	39%	-4%
COc1ccc(Cl)cc1-c1n[nH]c(=S)n1C1CCCCC1	·	4µM*	1.4µM*	35µM*	15%	-20%
O=C(CSc1ccccc1)Nc1ccccc1C(=O)O	·	10%	-1%[59 µM]	-6%	21%	-1%
Cc1nc2sc(C(N)=O)c(N)c2c(C)c1CC(=O)c1ccccc1	·	-7%	14µM*	-12%	56%	?
Cc1cc2c(=Cc3ccc(N(C)C)cc3)c3ccccc3n2[n+]1C	·	-10%	·	45µM*	32µM*	·
CN1CCN(C2=C(Cl)C(=O)N(c3ccc(Cl)cc3)C2=O)CC1	-7%	4%	5µM*	40µM*	26%	·
COC(=O)C1=C(C)Nc2[nH]c(=S)[nH]c(=O)c2C1c1ccc(O)cc1 (stereo unspecified)	-9%	13%	8.9µM*	?	27%	-18%
Nc1nc(CN2CCN(c3ccccc3F)CC2)nc(N2CCCc3ccccc32)n1	-4%	2%	?	?	3%	50µM*
CC(=O)Nc1ccc(S(=O)(=O)NNC(=S)NCC2CCCO2)cc1 (stereo unspecified)	·	17%	32µM*	?	17%	-27%
CC1CN(CCOc2ccc(F)cc2)CC(C)O1 (stereo unspecified)	1%	-1%	7.1µM*	20µM*	?	50µM*
CN1C(C(=O)Nc2ccc(F)cc2F)=CC(c2ccc3c(c2)OCO3)=NS1(=O)=O	·	6%	-35%[59 µM]	-17%	39%	2%
CCOc1ccccc1C1C(C#N)=C(N)SC(N)=C1C#N	-3%	-15%	?	79µM*	1%	2%
COc1ccc(NC2=C(c3ccccc3)C(=O)c3ccccc32)cc1Cl	·	3%	13%[59 µM]	-27%	33%	0%
O=C(N/N=C/C(Cl)=C/c1ccccc1)c1ccco1	-2%	12%	·	-19%	-20%	-4%
CCOC(=O)c1oc2ccc(CNC3CCCCC3)c(Cl)c2c1C	7%	11%	10µM*	4µM*	?	?
Cc1ccc(N2C(=O)CSC23C(=O)Nc2ccccc23)cc1F (stereo unspecified)	·	-8%	-3%[59 µM]	-13%	21%	-17%
CC(C)CC[n+]1ccccc1/C=C/c1ccc(N(C)C)cc1	·	29%	32µM*	-15%	11%	-31%
CSc1cccc(NC(=O)CN2C(=O)COc3ccc(S(=O)(=O)N4CCC(C)CC4)cc32)c1	·	1%	-6%[59 µM]	-18%	58%	-20%
SMILES	L3MBTL1 inh	GLS inh	G9a inh	JMJD2A Tudor inh	HP1b binding inh	BAZ2B block
Cc1ccc(N=C2NC(=O)/C(=C/C=C/c3ccco3)S2)cc1	?	-10%	11µM*	35µM*	?	16µM*
Clc1cc(Br)ccc1OCCN1CCOCC1	-3%	12%	10µM*	0.79µM*	?	?
CCC(Cc1c(I)cc(I)c(O)c1I)C(=O)O (stereo unspecified)	·	-25%	?	·	·	·
CCCCNc1nc(CC(C)=O)ns1	·	-12%	-19%	-14%	28%	3%
COc1ccc(N2CCN(CCCNC(=O)c3cc(Nc4ccccc4OC)nc4ccccc34)CC2)cc1	·	31%	10µM*	35µM*	?	10µM*
COC(=O)c1ccc(OC(=O)C2CSC3(C)CCC(=O)N23)cc1 (stereo unspecified)	10%	2%	56µM*	6%	32%	0%
CCc1ccccc1NNC(=O)c1cc(C)on1	10%	9%	3.2µM*	-10%	50%	2%
N#CN1CCC(NC(=O)c2cccc(F)c2)CC1	·	·	·	-12%	·	·
C[C@@H](C(=O)NCc1ccccc1)[C@@H]1C[C@@]1(C)[C@@H](NC(=O)OCc1ccccc1)c1ccccc1	-9%	0%	-25%	-18%	36%	0%
Clc1ccc(-c2nnc3sc(-c4ccccn4)nn23)cc1	2%	·	-7%[2.33 µM]	·	·	12%
COc1ccc(N=C2NC(=O)/C(=C/C=C/c3ccccc3)S2)cc1	·	3%	·	-10%	13%	-14%
CCC(C)(C)n1nnnc1C(c1cc2ccc(OC)cc2[nH]c1=O)N1CCc2ccccc21 (stereo unspecified)	-15%	-4%	13µM*	?	-22%	?
CCc1nc(C)ccc1OCC(=O)N1CCc2c([nH]c3ccccc23)C1c1ccccn1 (stereo unspecified)	-5%	6%	-5%	?	10%	-13%
C=CCn1c(O)c(C=Nc2ccccc2)sc1=S	2%	1%	50µM*	-12%	35%	-18%
COc1ccc(C(=O)Nc2nc(-c3nnn(-c4ccc(F)cc4F)c3C)ns2)cc1	·	-15%	5%[59 µM]	-28%	7%	-1%
COc1ccc(S(=O)(=O)N2CCOCC2)cc1NC(=O)COc1ccc2c(C)cc(=O)oc2c1	-1%	-2%	·	-12%	35%	·
CCOc1cc(/C=C2\C(=O)ON=C2C)ccc1OCc1ccccc1	2%	-16%	13µM*	-18%	6%	-25%
